Measurements taken from paper PMC5540273 (PLoS ONE, 2017).

Tests used:
Settings in all cases: concentration: 1 μM, replicates: in singlicate; n = 1
ASK2 = tested on: T1, ASK2
T1 construct: gene MAP3K6

AURKA = tested on: AURKA
AURKB = tested on: AURKB
AURKC = tested on: AURKC
AXL = tested on: AXL
BIKE = tested on: T2, BIKE
T2 construct: gene BMP2K

BLK = tested on: BLK
BMPR1A = tested on: BMPR1A
BMPR1B = tested on: BMPR1B
BMPR2 = tested on: BMPR2
BMX = tested on: BMX
BRAF = tested on: BRAF
BRK = tested on: T3, BRK
T3 construct: gene PTK6

BRSK1 = tested on: BRSK1
BRSK2 = tested on: BRSK2
BTK = tested on: BTK
BUB1 = tested on: BUB1
CAMK1B = tested on: CAMK1B
CAMK1D = tested on: CAMK1D
CAMK1G = tested on: CAMK1G
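Further: KINOMEscan kinase panel screen.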

SMILES	%Inh (ASK2)	%Inh (AURKA)	%Inh (AURKB)	%Inh (AURKC)	%Inh (AXL)	%Inh (BIKE)	%Inh (BLK)	%Inh (BMPR1A)	%Inh (BMPR1B)	%Inh (BMPR2)	%Inh (BMX)	%Inh (BRAF)	%Inh (BRK)	%Inh (BRSK1)	%Inh (BRSK2)	%Inh (BTK)	%Inh (BUB1)	%Inh (CAMK1B)	%Inh (CAMK1D)	%Inh (CAMK1G)
Cl.Cl.NCC(NC(=O)c1cc(-c2ccccc2)c(-c2ccnc3[nH]ccc23)s1)c1ccccc1 (stereo not shown) [GSK1321561]	1%	33%	0%	69%	46%	79%	58%	4%	0%	0%	38%	9%	8%	0%	0%	0%	72%	24%	5%	0%
CN1CCN(CCCNc2nccc(-c3c(-c4ccc(F)cc4)nn4cc(C(F)(F)F)ccc34)n2)CC1 [GW621581]	0%	0%	11%	0%	10%	11%	50%	0%	0%	0%	0%	41%	9%	2%	1%	0%	26%	5%	11%	0%
CN(c1ccc(NC(=O)Nc2cc(C(F)(F)F)ccc2F)cc1)c1ccnc(Nc2ccc(S(N)(=O)=O)cc2)n1 [GW809893]	17%	90.7%	95.7%	67%	93.3%	26%	96.7%	28%	20%	78%	71%	66%	76%	15%	8%	25%	0%	0%	38%	0%
CN1CCN(Cc2cccc(-c3ccc4c(Nc5ccc(Oc6ccccc6)cc5)ccnc4c3)c2)CC1 [GW578342]	0%	6%	0%	9%	17%	1%	94.8%	0%	0%	8%	20%	0%	90.2%	0%	1%	90.8%	35%	10%	7%	0%
O=C(Nc1cccc(-c2nn3ccccc3c2-c2ccnc(Nc3cccc(C(F)(F)F)c3)n2)c1)c1c(F)cccc1F [GSK292658]	2%	2%	0%	49%	12%	0%	94%	0%	0%	22%	52%	43%	41%	0%	0%	50%	45%	33%	0%	0%
CCCCc1nn2ncccc2c1-c1ccnc(Nc2ccc(N3CCN(C)CC3)cc2)n1 [GW684941]	16%	96.7%	80%	82%	69%	69%	81%	0%	91%	0%	53%	86%	69%	3%	0%	57%	93.3%	25%	0%	0%
COc1cc(Nc2nccc(-c3c(-c4cccc(NC(=O)c5c(F)cccc5F)c4)nn4ccccc34)n2)cc(OC)c1OC [GSK323521]	4%	48%	90.6%	15%	80%	21%	44%	0%	0%	11%	7%	9%	57%	8%	13%	1%	3%	0%	21%	31%
c1ccc(Oc2ccc(Nc3ccnc4cc(-c5ccc(CNCCN6CCOCC6)o5)ccc34)cc2)nc1 [GW567145]	0%	22%	71%	9%	0%	0%	86%	0%	0%	14%	20%	0%	85%	0%	0%	86%	54%	0%	2%	0%
COC(=O)Nc1nc2cc(Oc3ccc(NC(=O)Nc4cc(C(F)(F)F)ccc4F)cn3)ccc2[nH]1.Cl.Cl [GW681170]	0%	78%	40%	52%	98.3%	1%	31%	0%	0%	10%	5%	73%	0%	0%	0%	0%	3%	28%	12%	44%
COc1ccc(Nc2nccc(N3CCC(NC(=O)Nc4cccc(OC)c4)C3)n2)cc1 (stereo not shown) [GSK1379742]	13%	0%	53%	10%	0%	13%	37%	0%	0%	12%	0%	2%	10%	4%	0%	0%	29%	17%	0%	0%
FC(F)(F)c1ccc(/C=C/c2cncnc2Nc2ccc3[nH]c(Cc4ccccc4)nc3c2)cc1 [GW709199]	0%	0%	5%	0%	0%	0%	3%	4%	0%	0%	0%	0%	11%	3%	8%	19%	0%	0%	5%	0%
COc1cc2c(cc1OCCN1CCNCC1)ncc1c3ccc(C#N)cc3[nH]c21	16%	21%	65%	9%	32%	97.8%	0%	12%	22%	19%	17%	28%	0%	25%	0%	2%	99%	28%	30%	14%
CN(C)S(=O)(=O)c1cc(-c2ccc3nccc(-c4cccc(S(N)(=O)=O)c4)c3c2)cnc1N [GSK1669921]	5%	8%	0%	17%	10%	22%	18%	0%	0%	3%	21%	30%	11%	12%	0%	0%	0%	0%	25%	7%
CC(C)(C)c1ccc2nccc(Nc3cccc(O)c3)c2c1 [GW856795]	0%	0%	33%	0%	70%	0%	59%	0%	44%	38%	0%	41%	51%	0%	11%	43%	24%	68%	13%	0%
O=c1[nH]cc(-c2ccc(N3CCOCC3)cc2)c2sc(-c3cn[nH]c3)cc12 [GSK2276055]	13%	28%	21%	21%	0%	28%	0%	1%	0%	24%	11%	35%	0%	0%	0%	0%	0%	5%	29%	12%
Cc1ccc(F)c(C(=O)Nc2cccc(-c3nn4ccccc4c3-c3ccnc(Nc4cccc(F)c4)n3)c2)c1F [GSK361061]	27%	29%	4%	59%	56%	35%	91.3%	10%	0%	8%	48%	68%	74%	12%	0%	0%	42%	0%	18%	12%
Cc1cccc(Nc2nc(N[C@H]3CCNC3)ncc2C(N)=O)c1.Cl [GSK2197149]	3%	0%	0%	58%	24%	96.9%	69%	0%	0%	0%	16%	4%	7%	0%	0%	0%	44%	68%	55%	8%
